Bioassay records (PubChem)
TDP43 rescue: rescues yeast growth from TDP-43 toxicity | TDP-43 expressing yeast growth rescue, BacTiter-Glo, 24 h | Potency, µM (titrated, usually from 46.1 µM), hits mostly activators | 410,000 tested, 1.8% active | AID 652104; further: nearly all actives have a fitted effect of over 50% in size
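Readout is BacTiter-Glo luminescence of cell growth, so inhibitors register as activators. TDP-43-expressing yeast at OD600=0.02 in galactose medium, after raffinose pregrowth to mid-log, were incubated with compound for 24 hr at 30 deg C.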
Chronic BCR inh: blocks chronic active B-cell receptor signaling; ABC-DLBCL IkBa-CBG/CBR reporter, luminescence ratio, 4 h; Potency, µM (doses to about 46.1 µM), hits mostly inhibitors; 340,000 tested, 0.05% active; active means well fitted inhibition curve with a large enough effect in the signal ratio, with a control signal flat, not every such curve was filed as active; inconclusive means small, poorly fitted or top-dose-only effect, or effect the other way, or a change in a side signal; the % refers to the signal ratio
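Doxycycline induced both beetle luciferases in TMD8 lymphoma cells; IKK-driven degradation limits the IkappaBalpha-fused green signal, while red luminescence normalises for cell number and nonspecific effects. Compounds tested up to 46 uM, 4 hrs.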
uPA surface inh: blocks generation of uPA at the cell surface | cell surface uPA generation assay, qHTS | Potency, µM (titrated, usually from 38.3 µM), usual class: inhibitors | 330,000 tested, 0.31% active | AID 540303; active means well fitted inhibition curve with a large enough effect; inconclusive means small, poorly fitted or top-dose-only effect; inactive means no such curve, though single readings can be large or run the other way; tested in mouse RAW 264.7 cells; further: nearly all actives have a fitted effect of over 55% in size
aSyn rescue: alpha-synuclein toxicity inhibition in yeast; Yeast expressing alpha-synuclein, growth rescue, BacTiter-Glo, 24 h; Potency, µM (series often up to 46.1 µM), most hits filed as activators; 370,000 tested, 0.14% active; AID 652106; further: nearly all actives have a fitted effect of over 65% in size
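Screening used galactose-induced yeast with toxic alpha-synuclein levels, exposed to compound for 24 hr at 30 deg C. Cell growth, read with BacTiter-Glo luminescence, gave the measured signal.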
FUS suppressor: rescues growth of FUS-expressing yeast; S. cerevisiae FUS-expressing, growth rescue, OD600, 24 h; Potency, µM (doses to about 76.6 µM), actives largely listed as activators; 390,000 tested, 0.24% active; AID 1347120; further: nearly all actives have a fitted effect of over 55% in size
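Yeast expressing FUS under galactose induction, OD 0.005 in 2% galactose medium; compounds in a dilution series, 24 h at 30C. Growth rescue by absorbance at 600 nm; CP55940 positive control, DMSO negative.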
Abeta rescue: A-beta toxicity reversal in yeast; Potency, µM (top dose mostly 46.1 µM), actives largely listed as activators; yeast expressing A-beta42, growth rescue, OD600, 48 h; response scale: 0% DMSO, 100% iron-clioquinol control; AID 1347071; 410,000 tested, 0.063% active; further: nearly all actives have a fitted effect of over 55% in size
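Yeast growth medium received pinned compounds, then yeast cells expressing toxic A-beta were added; plates incubated at 30 C for 48 hr. Growth read as absorbance at 600 nm, normalized to DMSO and equimolar FeCl3 plus clioquinol controls.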
A number is an active result. Rows were chosen to be rich in hits. Some 2.3% of all compounds tested hit in one or more screens of this group. Unless noted, the call rests on the fitted dose curve; in most records, active means well fitted curve in the direction sought with a large enough effect; inconclusive means small, poorly fitted or top-dose-only effect, or another doubt; inactive means no such curve, though single readings can be large; an effect the other way counts as inactive or inconclusive.

For CSCCC(NC(=O)/C(=C/c1ccc2c(c1)OCO2)NC(=O)c1cccc([N+](=O)[O-])c1)C(=O)O (stereo unspecified) the results were TDP43 rescue inactive, Chronic BCR inh inactive, uPA surface inh inactive, aSyn rescue inactive, FUS suppressor inactive and Abeta rescue inactive.
C[C@@H]1CCCCCCCCC(=O)OCCN(C(=O)OC(C)(C)C)[C@H](C)CCCCCCCCC(=O)OCCN(C(=O)OC(C)(C)C)[C@H](C)CCCCCCCCC(=O)OCCN(C(=O)OC(C)(C)C)[C@H](C)CCCCCCCCC(=O)OCCN1C(=O)OC(C)(C)C was read as TDP43 rescue inactive, Chronic BCR inh inconclusive, uPA surface inh inactive, aSyn rescue inactive, FUS suppressor inactive and Abeta rescue inactive.
COc1ccc(C(=S)N2CCN(C)CC2)cc1Br was read as TDP43 rescue inactive, Chronic BCR inh inactive, uPA surface inh inactive, aSyn rescue inactive, FUS suppressor inactive and Abeta rescue inactive.
Screening Cc1noc(C)c1-c1ccc(C(=O)NCCc2ccccc2)c2occc12 returned TDP43 rescue 32µM, aSyn rescue inactive, FUS suppressor inconclusive and Abeta rescue inactive.
COc1ccc(OC)c(NC(=O)CSc2c3c(nc4cc(Cl)ccc24)CCCC3)c1 was read as TDP43 rescue 20µM, FUS suppressor inactive and Abeta rescue inactive.
O=C1/C(=C\c2ccc([N+](=O)[O-])cc2)CCc2ccccc21 was read as TDP43 rescue inconclusive, Chronic BCR inh inactive, uPA surface inh inactive, aSyn rescue inactive, FUS suppressor inactive and Abeta rescue inactive.
For Cc1cc(C)c2c(=O)n(-c3ccccc3)[nH]c2n1 the results were TDP43 rescue inactive, Chronic BCR inh inactive, uPA surface inh inactive, aSyn rescue inactive, FUS suppressor inactive and Abeta rescue inactive.
For COc1ccc(Nc2cc3n(c(=O)n2)CCc2cc(OC)c(OC)cc2-3)c(C)c1 the results were TDP43 rescue inactive, Chronic BCR inh 17.8µM, uPA surface inh inactive, aSyn rescue inactive, FUS suppressor inactive and Abeta rescue inactive.
Screening CC(=O)c1cnc2nc(SCc3ccc(Cl)cc3)nn2c1C returned TDP43 rescue 14µM, Chronic BCR inh inactive, uPA surface inh inactive, aSyn rescue inactive, FUS suppressor inactive and Abeta rescue inactive.
CC(=O)Nc1ccc(NS(=O)(=O)c2cc(-c3cnc(C4CC4)o3)ccc2C)cc1 was read as TDP43 rescue inactive, Chronic BCR inh inconclusive, uPA surface inh inactive, aSyn rescue inactive, FUS suppressor inactive and Abeta rescue inactive.
For Cc1ccc(C=Nc2ccccc2C(N)=O)o1 the results were TDP43 rescue inactive, Chronic BCR inh inactive, uPA surface inh inactive, aSyn rescue inactive, FUS suppressor inactive and Abeta rescue inactive.
Screening COc1ccc(S(=O)(=O)c2cc3cc(C(C)(C)C)cc(O)c3oc2=O)cc1 returned TDP43 rescue inactive, FUS suppressor 40µM and Abeta rescue inactive.
`O=C(COC(=O)C1(c2ccccc2F)CCCC1)NCc1ccc2c(c1)OCO2` gave TDP43 rescue 15.8µM, Chronic BCR inh inconclusive, uPA surface inh inactive, aSyn rescue inactive and Abeta rescue inactive.
Screening COC(=O)c1cc(C(=O)OCC(=O)Nc2ccccc2OC(F)F)cc([N+](=O)[O-])c1 returned TDP43 rescue 22µM, Chronic BCR inh inactive, uPA surface inh inactive, aSyn rescue inactive, FUS suppressor inactive and Abeta rescue inactive.
Screening Cc1cc(C)c(NS(=O)(=O)c2cc(-c3cnc(C4CC4)o3)ccc2C)c(C)c1 returned TDP43 rescue inactive, FUS suppressor inactive and Abeta rescue inactive.
Screening CCOC(=O)C1CCN(C(=O)c2sc3ncn(CC(=O)N4CCCCC4)c(=O)c3c2C)CC1 returned TDP43 rescue inactive, aSyn rescue inactive, FUS suppressor inactive and Abeta rescue inactive.
Screening C#CCOCCOCCOCCNc1nc(N2CCN(C(=O)CCCCCCCCCCNC(=O)Cn3cc(C[C@@H](C)O)nn3)CC2)nc(N2CCN(C(=O)CCCCCCCCCCNC(=O)[C@H](CO)n3cc(CCCSC)nn3)CC2)n1 returned TDP43 rescue inactive, Chronic BCR inh inconclusive, uPA surface inh inactive, aSyn rescue inactive, FUS suppressor inconclusive and Abeta rescue inactive.
Screening CCCCCCSc1cccc(-c2nc3ccc(Cl)cn3c2NCCCC)c1 returned TDP43 rescue inactive, uPA surface inh inactive, aSyn rescue inactive, FUS suppressor inactive and Abeta rescue inactive.
COc1ccc(OC)c(NC(=O)CSc2ccc(-c3ccco3)nn2)c1 was read as TDP43 rescue 20µM, Chronic BCR inh inconclusive, uPA surface inh inactive, aSyn rescue inactive, FUS suppressor inactive and Abeta rescue inactive.
